Data from PubChem BioAssay (EPA / NIEHS).
Records with an inconclusive call do not appear. Active and inactive are the calls of the source. How the source made its calls: active means hit-call score of the fitted dose curve at least 0.9, where 1 is the maximum; inconclusive means response in the unintended direction; inactive means score below 0.9.

Experiments:
[1] = biological target: Cellular tumor antigen p53 (Homo sapiens) (UniProt P04637); experiment: TOX21_p53_BLA_p2_ratio: Tox21 HCT-116 p53 Agonism Beta-lactamase Assay, Ratio, Phase 2 (AID 2283592)
Chain of Cellular tumor antigen p53 (Homo sapiens) (P04637 whole entry, looked up): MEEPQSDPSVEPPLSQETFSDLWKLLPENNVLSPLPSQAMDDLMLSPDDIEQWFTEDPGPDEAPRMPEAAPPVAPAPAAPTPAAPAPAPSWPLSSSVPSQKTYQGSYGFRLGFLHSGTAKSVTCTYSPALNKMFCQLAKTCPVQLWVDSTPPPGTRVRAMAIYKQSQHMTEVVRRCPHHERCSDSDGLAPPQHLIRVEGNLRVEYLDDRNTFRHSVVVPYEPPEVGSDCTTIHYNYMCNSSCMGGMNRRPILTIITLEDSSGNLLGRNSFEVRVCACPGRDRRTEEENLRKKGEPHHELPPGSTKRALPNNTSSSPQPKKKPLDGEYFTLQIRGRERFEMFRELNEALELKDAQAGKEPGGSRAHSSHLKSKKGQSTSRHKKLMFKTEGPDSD
Method in brief: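 HCT-116 cells with p53-responsive beta-lactamase reporter, 4000 cells/well, preincubated 5 h, then compound in DMSO (217-fold dilution) for 16 h at 37C. CCF4-AM substrate 2 h at room temperature; 460/530 nm emission ratio fitted upward versus DMSO.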

[2] = TOX21_p53_BLA_p4_viability: Viability Assessment in the Tox21 HCT-116 p53 Agonism Beta-lactamase Assay, Phase 4 (AID 2283597);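 further: hits lower the luminescence signal meaning cytotoxicity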
Method in brief: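 HCT-116 p53-bla cells, 4000/well, dosed after 5 h attachment and incubated 16 h at 37 °C, 5% CO2. Viability from CellTiter-Glo ATP luminescence after 30 min at room temperature, taken after the beta-lactamase read; loss of signal indicates cytotoxicity.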

[3] = biological target: Cellular tumor antigen p53 (Homo sapiens) (UniProt P04637); experiment: TOX21_p53_BLA_p5_ratio: Tox21 HCT-116 p53 Agonism Beta-lactamase Assay, Ratio, Phase 5 (AID 2283599)
Method in brief: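 HCT-116 cells carrying a p53-inducible beta-lactamase reporter were seeded at 4000 cells/well and dosed after 5 h with compound in DMSO (217-fold dilution). After 16 h at 37C, CCF4-AM substrate was added for 2 h, and the 460/530 nm emission ratio was scored as gain-of-signal versus DMSO.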

[4] = TOX21_p53_BLA_p5_viability: Viability Assessment in the Tox21 HCT-116 p53 Agonism Beta-lactamase Assay, Phase 5 (AID 2283600)
Method in brief: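 HCT-116 p53 beta-lactamase reporter cells, 4000/well, were exposed to compound (pin transfer, 217-fold dilution) for 16 hours at 37C. Cellular ATP was read by CellTiter-Glo luminescence after 30 min at room temperature.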

[5] = biological target: Cellular tumor antigen p53 (Homo sapiens) (UniProt P04637); experiment: TOX21_p53_BLA_p4_ratio: Tox21 HCT-116 p53 Agonism Beta-lactamase Assay, Ratio, Phase 4 (AID 2283601)
Method in brief: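 HCT116 cells carrying an inducible beta-lactamase reporter were plated at 4000 cells/well, rested 5 h, then exposed to compounds in DMSO (217-fold dilution) for 16 h at 37C. CCF4-AM substrate was loaded 2 h at room temperature; 460/530 nm emission ratio scored gain-of-signal versus DMSO.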

PGR (gene 5241) [6] = biological target: PGR (gene 5241) (UniProt P06401); experiment: TOX21_PR_BLA_Followup_Antagonist_ratio: Tox21 HEK293 Progesterone Receptor (PR) Antagonism Beta-lactamase Follow-Up Assay, Ratio (AID 2283934)
Chain of PGR (gene 5241) (P06401 whole entry, looked up): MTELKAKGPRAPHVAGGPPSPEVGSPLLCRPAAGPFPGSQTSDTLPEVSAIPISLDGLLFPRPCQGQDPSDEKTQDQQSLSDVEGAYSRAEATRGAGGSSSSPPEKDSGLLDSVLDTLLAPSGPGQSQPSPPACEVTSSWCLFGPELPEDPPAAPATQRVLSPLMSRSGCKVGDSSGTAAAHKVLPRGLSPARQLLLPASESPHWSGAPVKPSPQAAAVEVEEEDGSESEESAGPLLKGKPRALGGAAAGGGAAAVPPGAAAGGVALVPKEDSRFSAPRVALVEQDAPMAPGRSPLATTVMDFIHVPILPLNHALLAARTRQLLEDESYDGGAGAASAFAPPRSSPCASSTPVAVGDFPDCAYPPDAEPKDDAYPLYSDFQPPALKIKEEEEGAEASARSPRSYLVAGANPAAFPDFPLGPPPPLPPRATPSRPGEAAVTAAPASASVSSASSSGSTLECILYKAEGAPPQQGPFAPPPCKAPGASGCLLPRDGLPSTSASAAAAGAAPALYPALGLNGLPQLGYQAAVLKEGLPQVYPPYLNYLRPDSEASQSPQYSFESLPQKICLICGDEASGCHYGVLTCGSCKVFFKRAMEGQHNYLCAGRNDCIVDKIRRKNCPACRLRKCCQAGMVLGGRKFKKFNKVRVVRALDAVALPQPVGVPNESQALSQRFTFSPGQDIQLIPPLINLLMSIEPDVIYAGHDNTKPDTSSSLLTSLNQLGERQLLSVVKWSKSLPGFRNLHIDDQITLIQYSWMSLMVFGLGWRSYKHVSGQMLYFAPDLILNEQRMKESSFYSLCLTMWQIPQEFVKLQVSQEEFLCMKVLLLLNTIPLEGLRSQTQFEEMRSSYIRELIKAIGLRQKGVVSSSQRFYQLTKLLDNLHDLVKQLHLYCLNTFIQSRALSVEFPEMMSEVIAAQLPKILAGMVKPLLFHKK
Method in brief: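 PR-UAS-bla HEK293T cells in medium with 2% charcoal-stripped FBS were treated with compounds plus 1 nM (final) promegestone (R5020) for 16 hr at 37C. LiveBLAzer B/G FRET substrate was then added for 2 h at room temperature; signal is cleaved/uncleaved substrate ratio versus DMSO.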

[7] = TOX21_PR_BLA_Followup_Agonist_viability: Viability Assessment in the Tox21 HEK293 Progesterone Receptor (PR) Agonism Beta-lactamase Follow-Up Assay (AID 2283935);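 further: signal loss means lower viability so actives are cytotoxic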
Method in brief: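 PR-UAS-bla HEK293T cells in 2% charcoal-stripped FBS medium, compound added after 6 hr plating, 16 hr at 37C/5% CO2. After bla FRET read, CellTiter-Glo added; luminescence read after 30 min at room temperature; signal loss marks cytotoxicity.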

PGR (gene 5241) [8] = biological target: PGR (gene 5241) (UniProt P06401); experiment: TOX21_PR_LUC_Followup_Antagonist: Tox21 HEK293 Progesterone Receptor (PR) Antagonism Luciferase Follow-Up Assay (AID 2283938);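 further: curve fitted upward as signal gain over DMSO baseline despite antagonist label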
Method in brief: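 HEK293-PR-A-luc cells, 3,000/well, preincubated 5 h at 37C before compound addition in DMSO; 16 h compound exposure at 37C. ONE-Glo luciferase luminescence read after 30 min at room temperature, fitted relative to DMSO baseline.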

[9] = TOX21_PR_LUC_Followup_Antagonist_viability: Viability Assessment in the Tox21 HEK293 Progesterone Receptor (PR) Antagonism Luciferase Follow-Up Assay (AID 2283940)
Method in brief: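 HEK293-PR-A-luc cells, precultured 5 days in assay medium with 10% charcoal-stripped FBS, were seeded at 3,000 cells/well, treated with compounds in DMSO for 16 h at 37C, and viability was read as cellular ATP by CellTiter-Glo luminescence.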

[10] = TOX21_PR_LUC_Followup_Agonist_viability: Viability Assessment in the Tox21 HEK293 Progesterone Receptor (PR) Agonism Luciferase Follow-Up Assay (AID 2283941);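 further: loss of signal means cytotoxicity so actives lower viability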
Method in brief: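 HEK293-PR-A-luc cells, pre-cultured 5 days in 10% charcoal-stripped FBS, were seeded at 3,000 cells/well, rested 5 h at 37C, then given compound in DMSO for 16 h at 37C. Cellular ATP was read by CellTiter-Glo luminescence; signal loss indicates cytotoxicity.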

Measured: outcome

Cc1ccnc2c1NC(=O)c1cccnc1N2C1CC1
inactive: [1] | [2] | [3] | [4] | [5]

CCn1ccnc1CC1COc2ccccc2O1 (stereo unspecified)
inactive: [1] | [2] | [3] | [4] | [5]

CC/C=C(\C(=O)N[C@@H]1C(=O)N2C(C(=O)OCOC(=O)C(C)(C)C)=C(COC(N)=O)CS[C@H]12)c1csc(N)n1
inactive: [1] | [2] | [5]

O=C(OC1C[C@@H]2CC3C[C@H](C1)N2CC3=O)c1c[nH]c2ccccc12 (stereo partly specified)
inactive: [1] | [2] | [4]

CC(=O)NC(=O)c1ccccc1O
inactive: [1] | [2] | [3] | [4] | [5]

O=C1NC(=O)[C@H]2[C@@H]1[C@@H]1C=C[C@H]2C1
inactive: [1] | [2] | [3] | [4] | [5]

CC(=O)OCC(=O)Nc1cc(C#N)cc(NC(=O)COC(C)=O)c1Cl
inactive: [1] | [2] | [4]

C=N[C@@H](C(=O)N[C@@H]1C(=O)N2[C@@H]1SC(C)(C)[C@@H]2C(=O)O)c1ccccc1
inactive: [1] | [2] | [3] | [4] | [5]

C[Se]CC[C@H](N)C(=O)O
inactive: [1] | [2] | [3] | [4] | [5]

OC(CCCN1CCCCC1)(c1ccccc1)c1ccccc1
inactive: [1] | [2] | [4]

CCc1cccc(C)c1
inactive: [1] | [2] | [3] | [5]

Cl/C(=C\n1cncn1)c1ccc(Cl)cc1Cl
inactive: all assays above

Brc1cc2ccccc2c2ccccc12
inactive: [1] | [2] | [3] | [5]

C=C(C)C(=O)OCCCCCCOC(=O)C(=C)C
inactive: [1] | [3] | [4]

C=CC(=O)[O-].C=CC(=O)[O-].[Zn+2]
inactive: [1] | [3] | [4]

CO[C@@]1(NC(=O)C(C(=O)O)c2ccc(O)cc2)C(=O)N2C(C(=O)O)=C(CSc3nnnn3C)CO[C@@H]21 (stereo partly specified)
inactive: [1] | [3] | [4] | [5]

Oc1ccc(C(O)CNCCCCCCNCC(O)c2ccc(O)c(O)c2)cc1O (stereo unspecified)
inactive: [1] | [3]

CCOc1ccc(S(=O)(=O)O)c2cccnc12
inactive: [1] | [3] | [4]

CCCCCCCCCCCCCCCCOP(=O)([O-])OCC[N+](C)(C)C
inactive: [1] | [3]

O=C1NCCN1CCO
inactive: [1] | [3]

CC1(C)Cc2cccc(N)c2O1
inactive: [1] | [3] | [4]

C1COCCO1
inactive: [1] | [3]

CCOC(=O)CCC(=O)O[C@H]1[C@H](O[C@@H]2[C@@H](C)[C@H](O[C@H]3C[C@@](C)(OC)[C@@H](O)[C@H](C)O3)[C@@H](C)C(=O)O[C@H](CC)[C@@](C)(O)[C@H](O)[C@@H](C)C(=O)[C@H](C)C[C@@]2(C)O)O[C@H](C)C[C@@H]1N(C)C
inactive: [1] | [2] | [5]

CC(C)(C)NCC(O)COc1cccc2c1C[C@H](O)[C@H](O)C2 (stereo partly specified)
inactive: [1] | [3] | [4] | [5]

O=C(C(=O)c1ccc(Br)cc1)c1ccc(Br)cc1
inactive: [1] | [3]

CCCCCCCCCCCCCCCCBr
inactive: [1] | [3]

CC(COc1ccccc1)NN (stereo unspecified)
inactive: [1] | [2] | [5]

CCCn1c(=O)[nH]c(=O)c2[nH]cnc21
inactive: [1] | [3] | [4] | [5]

CC(C)(C)NCCO
inactive: [1] | [2] | [5]

CC(C)C(=O)c1c(C(C)C)nn2ccccc12
inactive: [1] | [3]

C=CC(=O)OCCOCCOCCOCCOC(=O)C=C
inactive: [1] | [3]

Nc1cccc2c(=O)[nH][nH]c(=O)c12
inactive: [1] | [3] | [4] | [5]

C[C@@H]1CC[C@@]2(OC1)O[C@H]1C[C@H]3[C@@H]4CC[C@H]5C[C@@H](O)CC[C@]5(C)[C@H]4CC(=O)[C@]3(C)[C@H]1[C@@H]2C
inactive: [1] | [3] | [4] | [5]

N[C@@H](C(=O)N[C@@H]1C(=O)N2C(C(=O)O)=C(Cl)CC[C@H]12)c1ccccc1
inactive: [1] | [3]

CCCCCCCCCCCCOCCCN
inactive: [1] | [2] | [5]

C1CCc2nnnn2CC1
inactive: [1] | [3] | [4]

COc1ccc(-c2cc(C(F)F)nn2-c2ccc(S(N)(=O)=O)cc2)cc1F
inactive: [1] | [2] | [5]

CCCN(CC)C(CC)C(=O)Nc1c(C)cccc1C (stereo unspecified)
inactive: [1] | [3] | [4]

CC(C)=CCC[C@@](C)(O)[C@H]1CC=C(C)CC1
inactive: [1] | [3]

CC1(C)O[C@@H]2C[C@H]3[C@@H]4CCC5=CC(=O)C=C[C@]5(C)[C@H]4[C@@H](O)C[C@]3(C)[C@]2(C(=O)CO)O1
inactive: [1] | [3] | [4]
